FXIIa single – blocks human coagulation factor XIIa activity; 33,000 compounds, 0.2% hits; inhibition, % at 10 µM; purified human FXIIa, AMC substrate fluorescence, 2 h; P00748; in the data active = inhibition above about 30%;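 note: 0% = enzyme with vehicle only and 100% = no enzyme blank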
Target sequence (P00748 20-372 limits assumed): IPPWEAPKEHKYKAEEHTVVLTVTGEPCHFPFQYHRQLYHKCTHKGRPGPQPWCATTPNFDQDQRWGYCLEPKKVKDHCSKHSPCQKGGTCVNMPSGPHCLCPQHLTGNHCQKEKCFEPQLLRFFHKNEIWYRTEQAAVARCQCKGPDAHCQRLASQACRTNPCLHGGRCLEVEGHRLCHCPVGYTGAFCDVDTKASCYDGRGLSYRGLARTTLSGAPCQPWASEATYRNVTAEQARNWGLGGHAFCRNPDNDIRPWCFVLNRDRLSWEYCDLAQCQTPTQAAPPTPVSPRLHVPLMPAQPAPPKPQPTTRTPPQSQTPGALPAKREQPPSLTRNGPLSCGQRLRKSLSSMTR
Target sequence (P00748 373-615 limits assumed): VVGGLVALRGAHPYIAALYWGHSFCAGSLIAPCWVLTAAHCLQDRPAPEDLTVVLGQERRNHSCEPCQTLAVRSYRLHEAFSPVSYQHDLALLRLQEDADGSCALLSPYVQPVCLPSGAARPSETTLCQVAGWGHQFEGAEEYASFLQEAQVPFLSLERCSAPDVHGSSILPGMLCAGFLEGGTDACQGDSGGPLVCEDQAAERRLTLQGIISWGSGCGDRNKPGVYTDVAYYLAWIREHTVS
FXIa inh – blocks human coagulation factor XIa activity; purified human FXIa, fluorogenic AMC substrate cleavage; inhibition, % at 10 µM; 33,000 compounds, 0.3% hits; AID 687;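 active = inhibition above 40% in the primary screen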;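 note: 0% = enzyme without compound and 100% = blank wells lacking enzyme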
* = called active by the depositor. The sample as a whole holds a higher share of hits than the screen did.

SMILES	FXIIa single	FXIa inh
CCCC(=O)c1cc(F)c(N2CCOCC2)cc1C	3.0	-10.1
Cc1ccc(NC(=O)CCn2cccc2)cc1C	5.7	-5.1
O=S(=O)(NCC1CCCO1)c1ccc(S(=O)(=O)N(Cc2ccccc2F)C2CCCCC2)cc1 (configuration not stated)	8.5	1.3
Cc1ccccc1OCc1nnc(SCC(=O)Nc2ccc(N3CCOCC3)c(Cl)c2)n1C	14.9	4.2
COc1ccc(OCc2nc(N)nc(Nc3ccc(C)cc3)n2)cc1	9.9	4.0
Cc1cccc(N2C(=O)c3cccc4c(N(C)CCO)ccc(c34)C2=O)c1	4.3	6.3
O=C(c1cn(-c2ccccc2)nc1-c1ccncc1)n1nnc2ccccc21	88.8*	96.3*
OCCCn1c(-c2ccccc2)nc(=S)c2c1CCCC2	7.3	42.9*
O=S(=O)(Cc1ccccc1)N1CCC(c2nc(-c3cccs3)no2)CC1	-10.2	45.6*
CCOC(=O)c1[nH]c2ccc(OC)cc2c1NC(=O)CN1CCc2ccccc2C1	0.5	-6.1
COc1cccc(C(=O)N(Cc2ccccc2)Cc2cc3cc4c(cc3[nH]c2=O)OCCO4)c1	4.5	47.3*
O=C1[C@H]2[C@@H](C(=O)N1c1cccc3ccccc13)C1(C(=O)c3ccccc3C1=O)N1CCC[C@@H]21	3.8	-9.3
CC1=CC(=O)C(C(C)C)=C/C1=N/OC(=O)c1cccc([N+](=O)[O-])c1	-2.3	6.9
O=C(Oc1nsnc1N1CCOCC1)c1ccccc1	62.6*	65.8*
O=C(COC(=O)c1ccccc1)Nc1ccccc1N1CCOCC1	5.2	2.8
O=C(Nc1ccc(Cl)c(Cl)c1)N(CCCN1CCOCC1)Cc1cccs1	0.6	2.1
O=C1c2ccccc2C(=O)N1CC1CCCO1 (configuration not stated)	10.9	2.0
CC(=O)Oc1cc(OC(C)=O)c2c(C)cc(=O)oc2c1	-1.4	-4.4
FC(F)(F)c1cccc(N2CCN(CC3CC=CCC3)CC2)c1 (configuration not stated)	-7.9	16.2
COC(=O)c1ccc(NC(=O)c2ccccc2SC)cc1	6.7	0.6
Cc1ccc(CNC(=O)c2ccc(NC(=O)CCS(=O)(=O)c3cccs3)cc2)cc1	4.5	-3.4
CC1=CC(=NOC(=O)c2cccc([N+](=O)[O-])c2)C=C(C)C1=O	51.2*	7.9
CCc1ccccc1NC(=O)Cn1nc(C(F)(F)F)c2c1CCC2	0.9	-3.0
NNC(=O)Cn1c(SCc2ccccc2)nc2ccccc21	6.2	0.5
Cc1cc(C)cc(NC(=O)NC2CCN(CC(=O)Nc3c(C)cc(C)cc3C)CC2)c1	6.1	-3.8
SMILES	FXIIa single	FXIa inh
CCCC(=O)N(CCc1ccc(OC)cc1)Cc1nc2ccccc2c(=O)[nH]1	12.6	2.5
COc1ccc(S(=O)(=O)N2CCC(C(=O)N3CCc4ccccc4C3)CC2)cc1Cl	7.0	61.4*
COc1cccc(-c2nc3ccccc3c(=O)o2)c1	30.1*	-2.0
CN(CC(=O)O/N=C(\N)c1ccc([N+](=O)[O-])cc1)S(=O)(=O)c1ccccc1	-12.8	32.8
CN(C)CCNCc1ccc(OC2CCCC2)cc1	5.2	0.2
CCOc1ccc(C2NC(=O)NC(C)=C2C(=O)OC)cc1C (configuration not stated)	-16.2	32.7
CCC(CO)NCc1ccc(OC2CCCC2)cc1 (configuration not stated)	-16.9	65.6*
O=C(c1cccs1)N1CCN(S(=O)(=O)Cc2ccccc2)CC1	7.8	-1.0
CN(C)CCCn1c(-c2ccccc2)nc(=S)c2c1CCCC2	8.2	-13.2
COc1ccc(CNS(=O)(=O)c2cccc(S(=O)(=O)N3CCOCC3)c2)cc1	-9.7	20.9
Cc1c(NC(=O)c2cc(C3CC3)on2)c(=O)n(-c2ccccc2)n1C	4.5	2.5
O=C(CSc1nnc(-c2cccs2)n1-c1ccccc1)N1CCc2ccccc21	2.2	-2.5

Screening data (PubChem)
